In the supplement of paper PMC12636033:
± gives the standard deviation of the averaged measurements. The full ranking holds about 33,000 sequences; the median of “E-score (rank enrichment, -0.5 to 0.5)” is about -0.0075, and the highest 2% start at about 0.23. This is one part of a sample in which the highest values are shown more often than they occur.

Tested on: WT Max(13-93) synthetic (M65Nle)
Assay: PBM 8-mer E-score (E-score (rank enrichment, -0.5 to 0.5)); higher = stronger preferential binding
Experimental: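 Protein binding microarray (universal PBM chip covering all 10-mers in fixed probe flanks) with chemically synthesized human Max(13-93) bHLH-LZ analogs (not full-length Max) bearing noncanonical residues (hArg, Tha, Aib, Nle at 65) and aromatic Cys staples. Read-out per 8-mer (and its reverse complement): E-score (rank-based enrichment, -0.5 to 0.5) and Z-score of median probe intensity.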

Sequence	PBM 8-mer E-score
GAAGCCCA	-0.0819 ± 0.0058
ATGAATGC	0.114 ± 0.14
ACGCCAAC	-0.125 ± 0.04
AGGGACAA	-0.0703 ± 0.11
CACAACAA	0.17 ± 0.053
CTTTGTTC	0.0437 ± 0.024
GCATGGCC	0.0853 ± 0.066
AAAACATT	0.147 ± 0.033
CTAACTAC	-0.0993 ± 0.059
AGAATAAG	-0.0395 ± 0.13
ATTTCTAA	-0.0149 ± 0.032
CCTCAGGC	-0.057 ± 0.056
CACATGTA	0.379 ± 0.0071
GAATTATA	0.128 ± 0.074
CAATAACA	0.193 ± 0.046
ATAGACAA	0.1094 ± 0.00018
AAGAACAT	0.2472 ± 0.0023
AGCATGCA	0.335 ± 0.016
GATGTTGA	0.0902 ± 0.11
GGCATGCA	0.0781 ± 0.042
ACATATAA	0.309 ± 0.078
AACGCATG	0.305 ± 0.042

Sequence	PBM 8-mer E-score
GCCCTGAC	0.0594 ± 0.023
TCGTGACA	0.0356 ± 0.012
AGTAACCA	0.0556 ± 0.031
AAACAAAG	0.114 ± 0.032
TTACATAA	0.136 ± 0.048
ATAGAGAT	0.0666 ± 0.018
ACGAAGTG	0.00194 ± 0.018
GCCTCCCA	-0.155 ± 0.12
CTAAATTA	0.0753 ± 0.031
AACCACGT	0.392 ± 0.0086
ACCTAGCT	-0.036 ± 0.038
CATAATAG	0.241 ± 0.027
AAGGCATG	0.207 ± 0.081
GATAACTA	0.235 ± 0.061
ATATTCAC	0.234 ± 0.022
ACGTTGTC	0.232 ± 0.011
GAATCACA	-0.023 ± 0.11
CGGGCGAA	-0.0278 ± 0.057
TACGTGAA	0.0446 ± 0.099
ACGTGAGT	0.327 ± 0.035
AAATGTTG	-0.0126 ± 0.086
CGCTGCAG	-0.19 ± 0.18

Sequence	PBM 8-mer E-score
CATGCGTA	0.346 ± 0.038
GCATGCAC	0.277 ± 0.0097
ACTGCATG	0.0467 ± 0.031
GACTTCTA	-0.0184 ± 0.13
AGCCGAGG	-0.103 ± 0.058
CACACGTG	0.4756 ± 0.0046
ATACAAAC	0.212 ± 0.016
GACATTAC	0.0651 ± 0.0097
AAAGCAAT	0.0889 ± 0.03
ATAAAAAT	0.209 ± 0.032
AGATGTTC	-0.10933 ± 4.9e-05
CCGCTTCG	-0.0665 ± 0.16
GGACTGCC	-0.0905 ± 0.19
AACGTGTG	0.178 ± 0.016
AAAGAATA	0.241 ± 0.039
AGCACTCC	0.0118 ± 0.13
CACGGTAG	-0.0473 ± 0.022
ATTGAAAA	0.254 ± 0.087
CCGCCGCG	-0.0114 ± 0.016
CTTATAGC	-0.0275 ± 0.032
AACCGCAT	-0.102 ± 0.13
AGGATCTG	-0.1 ± 0.11

Sequence	PBM 8-mer E-score
ATGGGCTA	0.0445 ± 0.068
ATTTAAAC	0.263 ± 0.046
ACTTGGTC	0.0597 ± 0.089
GTTGATTA	0.2352 ± 0.0022
CCCCCCGA	-0.154 ± 0.12
CTCGATAA	-0.0814 ± 0.087
AACAGTGG	-0.0694 ± 0.089
AGTATAAA	0.109 ± 0.12
ACCAAAGA	0.003 ± 0.046
AACGTAAT	0.248 ± 0.037
ATGTTTTA	0.102 ± 0.043
CCATGGGG	-0.138 ± 0.011
GCTCCTCC	-0.127 ± 0.14
AGATGCGG	-0.0543 ± 0.14
GATGTCAA	0.0342 ± 0.06
GTCGCCGA	-0.0844 ± 0.015
CAAAGTAA	0.0802 ± 0.022
CATTAATA	0.119 ± 0.11
TATATACA	0.0403 ± 0.021
AATGCATA	0.206 ± 0.12
